Laboratory results: PubChem BioAssay (NCI)
About 83,000 compounds went through this panel and 20% of them were active in at least one assay; those are over-represented in the sample as a whole.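 Plates (96-well) were seeded with cells, treated with compound at one concentration, and incubated for 48 hours before percent growth was determined.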 Values without a mark were called inactive. Rule for the calls: active = growth percent below 10; inactive = the rest.

Tested on: HL-60(TB) leukemia
Test: NCI-60 one-dose screen, 48 h (100 = growth as untreated, 0 = no growth, -100 = all killed)
Settings: 10 µM unless noted

Compound	growth [%]
CC(C)(C)OC(=O)CN1CCc2c(sc3ncnc(N4CCN(c5ccc(F)cc5)CC4)c23)C1	99.5
C1CNC(C2=NCCN2)=N1	109
CCCCC/C=C/CCC(=O)N[C@H]1[C@H](Oc2c3cc4cc2Oc2ccc(cc2Cl)[C@@H](O[C@@H]2O[C@H](CO)[C@@H](O)[C@H](O)[C@H]2NC(C)=O)[C@@H]2NC(=O)[C@H](NC(=O)[C@@H]4NC(=O)[C@H]4NC(=O)[C@@H](Cc5ccc(c(Cl)c5)O3)NC(=O)[C@@H](N)c3ccc(O)c(c3)Oc3cc(O)cc4c3)c3ccc(O)c(c3)-c3c(O[C@H]4O[C@H](CO)[C@@H](O)[C@H](O)[C@@H]4O)cc(O)cc3[C@H](C(=O)O)NC2=O)O[C@H](CO)[C@H](O)[C@@H]1O	105
